PubChem BioAssay (Tox21)
Results filed as inconclusive are left out. Calls of active or inactive are those of the source. The call rests on the fitted dose curve; in most records, active means well fitted activation curve with a large enough effect in the repeat runs; inconclusive means weak or mixed curves; inactive means flat fitted curve, though single readings scatter.

Assay: A CellTox Green Cytotoxicity Assay to monitor cytotoxicity in HEK293 cells - 16 hour (AID 1224888); further: nearly all actives have a fitted effect of over 35% in size
Conditions: CellTox Green fluorescence; series mostly up to 76.8 µM; activity change: at the top concentration
Excerpt: National Center for Advancing Translational Sciences [NCATS]
NIH Chemical Genomics Center [NCGC]
U.S. Environmental Protection Agency [EPA]
National Institutes of Environmental Health Sciences [NIEHS]
National Toxicology Program [NTP]
Cell-based models are critical for drug discovery. Determining the natural cytotoxic effects resulting from test compounds is an essential research activity. A CellTox Green Cytotoxicity Assay to monitor cytotoxicity in real time of continues cell culture during 40 hours of the compound treatment was used to screen Tox21 10K library compounds in Hek293 cells. CellTox Green Cytotoxicity Assay is a nonlytic, homogeneous, biofluorescent method to measure cytotoxicity in cell culture after experimental manipulation. The assay system uses a proprietary asymmetric cyanine dye that is excluded from viable cells but preferentially stains the dead cell's DNA. […] Viable cells produce no appreciable increases in fluorescence. Therefore, the fluorescence signal produced by the binding interaction with dead cell DNA is proportional to cytotoxicity.
The mixture of Hek293 cell suspension and reagents were dispensed at 600cells/6 ul/well in 1536-well tissue culture treated black solid bottom plates using a Multidrop dispenser. After the assay plates were incubated at a 37 C/5% CO2 incubator for 5 hours, 23 nL of compounds dissolved in DMSO, positive and negative controls was transferred to the assay plate by a pintool work station. The plates were incubated at 37 C for 40 hours. The fluorescence intensity were measured at 0h, 8h, 16h, 24h, 32h and 40h time points using ViewLux plate reader during compound treatment.
On the % scale 0 is the no-effect control and ±100 the full control effect.

Compound	activity change	Potency
CCn1nc(C)c2c1C(=O)NCC(c1ccc(O)cc1)=N2	-6.7% (inactive)	–
NC(=O)N(O)[C@@H]1C=C[C@H](Oc2cccc(Oc3ccc(F)cc3)c2)C1	15.5% (inactive)	–
CCC1(C)CC(=O)NC1=O (stereo not given)	-15.2% [at 35.3 µM, hits give high values] (inactive)	–
C=CC(C)=CCC=C(C)C	-20.4% (inactive)	–
COCCOC(=O)C1=C(C)NC(C)=C(C(=O)OC/C=C/c2ccccc2)C1c1cccc([N+](=O)[O-])c1 (stereo not given)	-5.45% [at 35.3 µM, hits give high values] (inactive)	–
Oc1cc(O)c(Cl)cc1Cl	1.71% (inactive)	–
COc1cc2[nH]c(=O)[nH]c(=O)c2cc1OC	-8.96% [at 35.3 µM, hits give high values] (inactive)	–
CC(C)C(OC(=O)c1ccccc1)C(C)(C)COC(=O)c1ccccc1 (stereo not given)	0.263% (inactive)	–
CCCCOC(=O)CCS	-16.4% (inactive)	–
Cc1cc(O)c(C(C)C)cc1Cl	–	inactive
CCOC(=O)[C@@H](C)Oc1ccc(Oc2nc3ccc(Cl)cc3o2)cc1	0.595% (inactive)	–
O=C(O)C(Cc1cc(I)c(O)c(I)c1)c1ccccc1 (stereo not given)	-16.9% [at 35.3 µM, hits give high values] (inactive)	–
CC(=O)[C@H]1CC[C@H]2[C@@H]3C[C@H](C)C4=CC(=O)CC[C@]4(C)[C@H]3[C@@H](O)C[C@]12C	4.79% [at 35.3 µM, hits give high values] (inactive)	–
Cc1cc(S(=O)(=O)O)ccc1N=Nc1c(O)ccc2ccccc12	-15.7% (inactive)	–
O=C(CCC1CCN(Cc2ccccc2)CC1)c1ccc2c(c1)NCCCC2	19.9% [at 35.3 µM, hits give high values] (inactive)	–
CN1CCN(c2c(F)cc3c(=O)c(C(=O)O)cn4c3c2OCN4C)CC1	-3.76% [at 15.8 µM, hits give high values] (inactive)	–
OCC1CC=CCC1 (stereo not given)	-7.74% (inactive)	–
CC(=O)[C@H]1CC[C@H]2[C@@H]3C=CC4=CC(=O)CC[C@@]4(C)[C@@H]3CC[C@]12C	1.01% [at 35.3 µM, hits give high values] (inactive)	–
CC(=O)Oc1ccc2c(c1)CC[C@@H]1[C@@H]2CC[C@]2(C)[C@@H](O)CC[C@@H]12	5.3% [at 35.3 µM, hits give high values] (inactive)	–
OC(CCCN1CCCCC1)(c1ccccc1)c1ccccc1	5.02% [at 35.3 µM, hits give high values] (inactive)	–

Compound	activity change	Potency
C=C(C)C(=O)OCCOC(=O)CC(C)=O	-4.08% (inactive)	–
CCCc1c(OCCCOc2ccc(OCC(=O)O)cc2)ccc(C(C)=O)c1O	10.3% (inactive)	–
CNC(=S)NC	-0.928% (inactive)	–
C1COCO1	2.72% (inactive)	–
CCCOC(=O)c1ccc(N)cc1	2.17% [at 35.3 µM, hits give high values] (inactive)	–
CC(=O)OCC(=O)[C@H]1CC[C@H]2[C@@H]3CCC4=CC(=O)CC[C@]4(C)[C@H]3CC[C@]12C	1.04% [at 35.3 µM, hits give high values] (inactive)	–
CCOC(=O)N1CCC(n2c(=O)[nH]c3cc(Cl)ccc32)CC1	-4.15% [at 35.3 µM, hits give high values] (inactive)	–
O=C(CCCCCCCCC#CI)Oc1ccccc1	1.64% [at 35.3 µM, hits give high values] (inactive)	–
O=C(O)c1c(O)c(-c2ccccc2)nc2ccccc12	8.13% [at 35.3 µM, hits give high values] (inactive)	–
CCC(C)(O)CCC=C(C)C (stereo not given)	-2.88% (inactive)	–
CO[C@H]1O[C@H](CO)[C@@H](O)[C@H](O)[C@H]1O	-1.39% (inactive)	–
CN(C)CCOC1=Cc2ccccc2Sc2ccc(Cl)cc21	6.14% [at 35.3 µM, hits give high values] (inactive)	–
C[C@@H]1C[C@H]2[C@@H]3CCC4=CC(=O)C=C[C@]4(C)[C@@]3(F)[C@@H](O)C[C@]2(C)[C@@]1(O)C(=O)CO	-12.8% (inactive)	–
CCCCCCCCCOC(C)=O	-1.15% (inactive)	–
C/C=C/C=C/CCCCCCCO	-1.14% (inactive)	–
O=C(O)c1snc(Cl)c1Cl	2.16% (inactive)	–
CCCCCC=CCC=CCCCCCCCC(=O)OCC	-6.25% [at 35.3 µM, hits give high values] (inactive)	–
CCOC(=O)c1ccccc1OC	-8.46% (inactive)	–
C[Si](NC1CCCCC1)(NC1CCCCC1)NC1CCCCC1	3.86% (inactive)	–
Nc1ccc(C(=O)OCCCOC(=O)c2ccc(N)cc2)cc1	-3.15% (inactive)	–
